# Experimental data as given in PubChem BioAssay AID504652 (National Center for Advancing Translational Sciences (NCATS), 2011).
# Screen size: about 360,000 compounds; about 11,000 (3.1%) were called active. The sample holds actives, similar compounds and a random draw of the others, so the mix is not that of the screen. Cut-off read from the data, not from the text of the source: active = activity change below about -30%; inactive = the rest.
# Molecular target: D(1A) dopamine receptor (Homo sapiens) (UniProt P21728)
# Assay: Antagonist of Human D 1 Dopamine Receptor: qHTS
# Settings: HEK293 TREx D1 cells, calcium flux, dopamine EC80; at 10 µM; stronger effect = lower value
# Procedure, shortened: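 Compound effects on dopamine-evoked calcium signalling were measured in tetracycline-induced HEK293 Trex D1 cells. Dopamine at EC80 followed a 180 s compound pre-read, and fluorescence was tracked kinetically for 180 s more.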
# % is set by controls: 0 for no effect and ±100 for the full control effect.
# Sequence of D(1A) dopamine receptor (Homo sapiens) (P21728 whole entry, looked up): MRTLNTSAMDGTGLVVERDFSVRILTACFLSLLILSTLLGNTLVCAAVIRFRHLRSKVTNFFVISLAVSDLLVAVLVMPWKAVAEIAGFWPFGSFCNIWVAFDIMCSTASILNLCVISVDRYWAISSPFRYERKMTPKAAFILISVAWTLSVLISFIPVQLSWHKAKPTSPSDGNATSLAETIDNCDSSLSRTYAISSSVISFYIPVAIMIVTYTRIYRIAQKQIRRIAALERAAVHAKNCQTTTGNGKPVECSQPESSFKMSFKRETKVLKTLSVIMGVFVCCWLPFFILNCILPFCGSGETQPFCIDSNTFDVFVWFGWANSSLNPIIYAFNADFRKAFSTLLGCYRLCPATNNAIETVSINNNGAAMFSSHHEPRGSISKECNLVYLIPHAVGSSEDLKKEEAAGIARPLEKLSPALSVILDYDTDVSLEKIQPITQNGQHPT
row,Structure (SMILES),"activity change, negative = inhibition"
1,CCc1nc(-c2cc(S(=O)(=O)N3CCN(c4ccc(OC)cc4)CC3)ccc2OC)no1,-58.8% (active)
2,COc1ccc(OC)c(NC(=O)/C=C/c2ccc(C)o2)c1,-17.2% (inactive)
3,Cc1cccc(OCC(=O)NC2CC(C)(C)NC(C)(C)C2)c1,0.221% (inactive)
4,COc1ccccc1N1CCN(C2C(=O)c3ccccc3N2C(C)=O)CC1 (stereo unspecified),-1.14% (inactive)
5,O=S(=O)(c1cccc(-c2nnc3n2CCCCC3)c1)N1CCOCC1,2.28% (inactive)
6,O=C(Cc1ccc(F)cc1)N1CCN=C1SCc1cccc([N+](=O)[O-])c1,-1.86% (inactive)
7,CC(=O)Cc1nsc(NC(=O)c2ccc(COc3ccc(C)cc3)o2)n1,-39.7% (active)
8,COC(=O)C1(C)NC(c2ccc(C)cc2)C2C(=O)N(c3ccc(F)cc3)C(=O)C21 (stereo unspecified),-8.61% (inactive)
9,COC(=O)C1=CN(Cc2ccc(OC)cc2)C=C(C(=O)OC)C1c1ccc(O)c(OC)c1,11.1% (inactive)
10,CCCOc1ccc(/C(O)=C2/C(=O)C(=O)N(CCN(C)C)C2c2ccc(OC)c(OC)c2)cc1 (stereo unspecified),-33.3% (active)
11,CCOC(=O)CSc1nnc(CNc2nc(-c3ccccc3)cs2)n1C,-37.1% (active)
12,COc1cc(CNCCSc2nnnn2C)ccc1OCc1c(F)cccc1Cl,-17.9% (inactive)
13,CC(=O)c1ccc(NC(=O)C2CCN(S(=O)(=O)c3c(C)noc3/C=C/c3ccc(C)cc3)CC2)cc1,0.387% (inactive)
14,CSc1ccc(CCNC(=O)C2CCN(c3nnc(-n4cccc4)s3)CC2)cc1,11.1% (inactive)
15,Cc1cccc(CNC(=O)c2cnc3sc(N4CCCCC4)nn3c2=O)c1,1.97% (inactive)
16,Cc1nnc(SCc2cc(=O)c3cc(F)ccc3[nH]2)n1C,-67.4% (active)
17,COc1ccc(CNC(=O)Cn2nnc(-c3ccccc3F)n2)cc1,7.31% (inactive)
18,Cc1ccc(NC(=O)c2cn3c4c(ccc(Cl)c4c2=O)OC(C)C3)cc1C (stereo unspecified),-1.66% (inactive)
19,O=C(COC(=O)Cc1ccccc1F)NCCc1ccccc1,-27% (inactive)
20,COc1ccc(C(=O)N(Cc2ccccc2)c2ccc(C)cc2)cc1S(=O)(=O)N1CCOCC1,8.42% (inactive)
21,O=C1Nc2cc(Cl)c(Cl)cc2N(O)N1c1cc(Cl)cc(Cl)c1,-76.7% (active)
22,O=C(Nc1ccccc1F)C(c1ccccc1)N1Cc2ccccc2C1=O (stereo unspecified),-0.199% (inactive)

row,Structure (SMILES),"activity change, negative = inhibition"
1,COC(=O)c1ccc(NC(=O)Nc2ccc(C)cc2)cc1,-35.1% (active)
2,O=S(=O)(c1ccc2nc(NCc3ccccc3Cl)ccc2c1)N1CCCCC1,7.22% (inactive)
3,COc1ccc(CCNC(=O)c2ccccc2-c2ccccc2C(=O)O)cc1OC,0.57% (inactive)
4,COc1ccc2[nH]c(C)c(CCN(Cc3cccs3)C(=S)Nc3ccccc3OC)c2c1,-1.49% (inactive)
5,COc1ccc(S(=O)(=O)NC(C)C(=O)N2CCCCCC2)cc1 (stereo unspecified),6.5% (inactive)
6,O=C(Cn1cnc2c(cnn2-c2ccc(F)cc2)c1=O)NCCc1ccccc1,-6.16% (inactive)
7,Cc1ccc(NC(=O)CCNC(=O)c2ccc([N+](=O)[O-])cc2)cc1S(=O)(=O)N1CCOCC1,4.33% (inactive)
8,Cc1ccc2[nH]c(=O)c(CN(CC3COCCO3)C(=O)Nc3ccccc3C)cc2c1 (stereo unspecified),-8.28% (inactive)
9,N=c1n(CCc2ccccc2)c2ccccc2n1Cc1ccccc1F,-72.5% (active)
10,COc1ccccc1NC(=O)CN1C(=O)c2ccccc2Sc2ccc(C(=O)N3CCCC3)cc21,9.27% (inactive)
11,N#Cc1c(NC(=O)CCCl)sc2c1CCCCC2,-30.1% (active)
12,COc1ccc(/C=C/c2noc(-c3ccccc3O)n2)cc1OC,4.82% (inactive)
13,COC(=O)c1ccc(C2C(C(=O)Nc3ccccc3)=C(C)Nc3nc4ccccc4n32)cc1 (stereo unspecified),6.56% (inactive)
14,Cc1nn(CCOc2ccccc2)c(=O)n1-c1ccccc1F,-11.9% (inactive)
15,CC(=O)N1c2ccc(S(=O)(=O)N3CCC(C(=O)N4CCN(c5ccccc5)CC4)CC3)cc2CC1C (stereo unspecified),-7.84% (inactive)
16,CCOC(=O)C1CCC(CN(Cc2ccc(OC)cc2)S(=O)(=O)c2ccc(F)c(C(=O)Nc3cc(C)ccc3C)c2)CC1 (stereo unspecified),15.6% (inactive)
17,CC1CCN(c2ccc([N+](=O)[O-])cc2C(N)=O)CC1,-6.77% (inactive)
18,CC(C)c1ccc(NC(=O)Cn2ncc3ccccc32)cc1,-8.47% (inactive)
19,COc1c(O)ccc2c1CN1CCc3cc4c(cc3C1C2)OCO4 (stereo unspecified),-67.5% (active)
20,Cc1ccccc1C(=O)Nc1sc2c(c1C(=O)N1CCC(C)CC1)CCCC2,5.36% (inactive)
21,CCCCNC(=O)CSc1nc2cc3c(cc2c(=O)n1CCCCCC(=O)NCc1ccc2c(c1)OCO2)OCO3,-9.04% (inactive)
22,COc1ccc(CCNc2ncnc3nc[nH]c23)cc1OC,-23.9% (inactive)

row,Structure (SMILES),"activity change, negative = inhibition"
1,Cc1ccc(OC(=O)CSc2nnc(-c3cccs3)o2)cc1,-6.25% (inactive)
2,CC(=O)Oc1ccccc1C(=O)Nc1ncc([N+](=O)[O-])s1,-33.9% (active)
3,C=C(C)CNc1cc(S(=O)(=O)N2CCOCC2)ccc1Oc1ccccc1,-20.5% (inactive)
4,O=C(COc1ccccc1)NCc1ccc2c(c1)CCN2C(=O)c1ccc(F)cc1,-7.02% (inactive)
5,CC1=CC(=C(C#N)c2nc3ccccc3s2)C=C(C)N1c1ccc(F)cc1F,-3.42% (inactive)
6,Cc1ccc(N2CCN(S(=O)(=O)N(C)C)CC2)cc1Cl,-16.4% (inactive)
7,COc1ccccc1N1CCN(Cc2cc(OC)c3c(c2)OCO3)CC1,-0.813% (inactive)
8,CN(C)c1ccc(C(CNS(=O)(=O)c2cc(F)ccc2F)N2CCOCC2)cc1 (stereo unspecified),-3.66% (inactive)
9,CC1Cc2cc(S(=O)(=O)CCC(=O)Nc3ccc(F)c(Cl)c3)ccc2N1C(=O)C1CC1 (stereo unspecified),-8.79% (inactive)
10,COc1ccc(NC(=O)CCC(=O)Nc2nnc(C3CCCCC3)s2)cc1,5.47% (inactive)
11,C=CCn1c(=S)[nH]c2scc(-c3ccco3)c2c1=O,-62.9% (active)
12,COc1cc(C(=O)OCc2ccc([N+](=O)[O-])cc2)cc(OC)c1OC,-36.8% (active)
13,COc1ccc(-n2c(=O)c3ccccc3n(Cc3ccccc3Cl)c2=O)cc1,-11.1% (inactive)
14,Cn1c(CNc2nc(-c3ccccc3)cs2)nnc1SCC(=O)c1ccccc1,-24.4% (inactive)
15,COc1cc(OC)cc(-c2nc3nc(C)c(CCC(=O)NCc4ccco4)c(C)n3n2)c1,-2.94% (inactive)
16,NC(=O)N1CCCC1C(=O)Nc1ccc(Cl)c(Cl)c1 (stereo unspecified),-6.92% (inactive)
17,O=C(NCCCN1CCOCC1)c1ccc2c(c1)N(Cc1cccc(F)c1)C(=O)c1ccccc1S2,-42.1% (active)
18,COc1ccc(S(=O)(=O)NCC(c2ccc(N(C)C)cc2)N2CCCC2)cc1 (stereo unspecified),-3.85% (inactive)
19,COc1ccccc1C(=O)NC(CCSC)C(=O)N1CCN(C(C)=O)CC1 (stereo unspecified),-23.2% (inactive)
20,COC(=O)c1ccccc1NC(=O)c1cnn(-c2ccc(F)cc2)c1-n1cccc1,15% (inactive)
21,CCc1nccn1S(=O)(=O)c1cc(Br)ccc1Br,-13.3% (inactive)
22,COc1ccc(CCNC(=O)C(=O)NCc2ccccc2C)cc1OC,3.05% (inactive)

row,Structure (SMILES),"activity change, negative = inhibition"
1,CCOC(=O)CSC1=Nc2ccccc2C2=NC(CCC(=O)NCc3ccc(F)cc3)C(=O)N12 (stereo unspecified),7.77% (inactive)
2,CC(C)(C)OC(=O)N1CCC(c2c(C(=O)NCCc3ccsc3)cnn2-c2ccc(F)cc2F)CC1,-6.33% (inactive)
3,CCOc1ccccc1OCCCNCc1ccccc1,-23.9% (inactive)
4,O=C(Nc1ccccc1)O/N=C1/CCCc2occc21,7.6% (inactive)
5,CCC(=O)N1CCc2cc(S(=O)(=O)NC(C(=O)Nc3ccc(C(C)=O)cc3)C(C)C)ccc21 (stereo unspecified),-1.32% (inactive)
6,O=C(CCC(=O)N1CC2CCCN2c2ccccc21)NCc1ccccc1Cl (stereo unspecified),-15.4% (inactive)
7,Cc1cc(C)cc(NC(=O)CSc2oc(-c3ccccc3)nc2S(=O)(=O)c2ccc(Cl)cc2)c1,-12.1% (inactive)
8,COc1cccc(C(=O)N(Cc2cccc(Cl)c2)Cc2ccco2)c1,-12.2% (inactive)
9,COc1cc(C(CCN2CCN(c3ccccc3)CC2)c2c(OC)cc(OC)c3ccc(=O)oc23)cc(OC)c1OC (stereo unspecified),-74% (active)
10,O=C(NCCCN1CCCC1=O)c1cccc(S(=O)(=O)NCc2ccccc2)c1,-24.9% (inactive)
11,COc1ccc(C(=O)Nc2ccc(-n3nncc3-c3ccccc3)cc2)cc1OC,-8.31% (inactive)
12,CCc1ccc(CNC(=O)c2cc3c(=O)n(CC)c4ccccc4c3s2)cc1,11% (inactive)
13,CCc1ccc(Nc2nn3c(=O)c4cc5c(cc4nc3s2)OCO5)cc1,7.15% (inactive)
14,Cc1ccc(S(=O)(=O)NCc2nc3nc(C)cc(C)n3n2)cc1,-1.58% (inactive)
15,COc1ccc(-c2nc3nc(C)cc(C)n3c2Nc2c(C)cccc2C)cc1,4.35% (inactive)
16,Cc1oc2c(c1C(=O)Nc1ccc(F)c(F)c1)C1=NCCN1C=N2,-2.12% (inactive)
17,O=C(CSc1nccn1Cc1ccc(Cl)cc1)NCc1ccccc1,-34.5% (active)
18,CC1=C(C(=O)OCC2CCCCC2)C(c2c(F)cccc2Cl)CC(=O)N1 (stereo unspecified),-8.23% (inactive)
19,COc1ccccc1CN(C)C(=O)C1(c2ccc(Cl)cc2)CC1,-0.3% (inactive)
20,Cc1ccc2c(c1)N(C(=O)CCC(=O)NCc1ccccc1F)CC(C)O2 (stereo unspecified),-22.7% (inactive)
